# According to PubChem BioAssay AID485297 (National Center for Advancing Translational Sciences (NCATS), 2010):
# Out of some 320,000 compounds screened, about 9,100 (2.8%) were called active. Another 3% or so got no clear call; they are omitted. The entries come from a sample that favours actives as a whole. Values without a mark were called inactive. Calls come from the whole dose curve; as a rule, active = well fitted activation curve with a large enough effect; inconclusive = small, poorly fitted or top-dose-only effect; inactive = no such curve, though single readings can be large or run the other way.
# Assay: qHTS Assay for Rab9 Promoter Activators; note: nearly all actives have a fitted effect of over 60% in size; for activation, negative = inhibition: % of control where 0% means no effect
# Settings: Huh7 Rab9 promoter-luciferase reporter, luminescence, 24 h; series mostly up to 9.22 µM; activation, negative = inhibition: at the top concentration
# Source text: NIH Chemical Genomics Center [NCGC] NIH Molecular Libraries Probe Production centers Network [MLPCN] MLPCN Grant: MH089537-01 Assay Submitter (PI): Yiannis A. Ioannou NCGC Assay Overview: Niemann Pick Type C (NPC) is a rare neurodegenerative lipidosis that is characterized by lipid storage in the endosomal/lysosomal system. Treatment modalities for this devastating disease are currently non-existent due to the severe obstacles associated with accessing the central nervous system with proteins or genes (Ioannou, 2000). We have developed a new paradigm, termed "Orphan Receptor Bypass Therapy" (ORByT), to address these disorders. This paradigm posits the existence of endogenous "suppressor" proteins whose expression can dramatically improve LSD pathogenesis. The goal is the identification/discovery of small chemical compounds that can modulate the expression of these proteins and provide a new treatment modality for these devastating disorders. One such protein whose overexpression reverses aspects of the NPC phenotype is Rab9. We have developed and optimized a cell based luciferase reporter assay in 1536 well format for the identification of up-regulators of the Rab9 promoter.
# The Rab9 promoter is cloned in front of the luciferase reporter gene, therefore […] promoter activation results in luciferase expression. Frozen stock of the Rab9 promoter transfected Huh7 cells were obtained from the laboratory of Dr. Yiannis Ioannou (The Mount Sinai School of Medicine, New York, NY). Cells were propagated and maintained at NCGC in medium containing RPMI-1640 supplemented with 10% FBS, 2mM L-glutamine, and 50ug/ml penicillin/streptomycin. Cells were harvested in and plated for assays in OP-MEM I reduced-serum medium supplemented with 10% FBS. The Amplite luciferase reporter gene assay kit was purchased from ABD Bioquest and prepared/stored according to manufacturers recommendations. qHTS Assay Setup: 1.Dispensed 5ul of Huh7 cells stably expressing Rab9-luciferase at a density of 1500 cells per well 1536-well plates. 2.Incubate cells at 37C, 5% CO2, and 95% humidity for 2 hours. 3.Transferred 23nl per well of compound in DMSO solution. 4.Incubated at 37C, 5% CO2, and 95% humidity for 24 hours. 5.Dispensed 3ul per well of Amplite reagent(ABD Bioquest) per well. 6.Incubate at ambient for 10 minutes. 7.Read using the luminescence protocol on the ViewLux plate reader (Perkin Elmer).
# Potency is the fitted concentration of half-maximal effect.
Compound,"activation, negative = inhibition",Potency
COc1ccc(-n2ncc3c(N4CCCc5ccccc54)ncnc32)cc1,–,0.794 µM (active)
CN(C1CCS(=O)(=O)C1)S(=O)(=O)c1ccc2ccccc2c1 (stereo not drawn),0.342% (inactive),–
COC(=O)c1ccc(NC(=O)CSc2nncn2-c2cccnc2)cc1,0.416% (inactive),–
N#Cc1ccc(C(=O)OCC(=O)NC(=O)NC2CCCCC2)cc1,-3.13% (inactive),–
O=C(NCCS(=O)(=O)NCc1ccc(F)cc1)c1ccccc1,-1.67% (inactive),–
O=C(Nc1ccc(Cl)cc1)/C(=C1\CCCN1)[N+](=O)[O-],–,2.82 µM (active)
COCCN(Cc1ccccc1)C(=O)Cc1ccc(S(=O)(=O)N2CCOCC2)s1,-1.26% (inactive),–
CC(C)c1ccc(N2CCN(C(=O)c3ccccc3NC(=O)/C=C(\C(=O)O)c3ccccc3)CC2)cc1,1.27% (inactive),–
COc1ccc(CCCc2nnc(SCc3nc4ccccc4c(=O)[nH]3)n2C)cc1,-0.291% (inactive),–
O=C(N/N=C/c1ccco1)c1ccc(C(=O)N/N=C/c2ccco2)o1,-1.12% (inactive),–
COc1ccccc1C(=O)NCC(=O)NCCSc1ccc(Br)cc1,3.4% (inactive),–
COc1ccc(/C=N/OCC(=O)N(Cc2ccccc2)c2ccccc2C(=O)O)cc1,-2.72% (inactive),–
O=C(NC(=S)Nc1ccc(Cl)cc1Cl)C1CC1,–,2.82 µM (active)
O=C(NCC1CCCO1)c1ccc(S(=O)(=O)Nc2ccc(F)cc2)cc1 (stereo not drawn),-3.46% (inactive),–
COC(=O)c1ccc(NC(=O)c2ccco2)cc1,–,2.82 µM (active)
CC1CCCCC1NC(=O)COC(=O)Cc1ccc(Cl)cc1 (stereo not drawn),1.14% (inactive),–
COc1ccc(-c2noc(COc3ccc(Cl)c(C)c3)n2)cc1,2.26% (inactive),–
CN(Cc1cccs1)C(=O)CN1C(=O)c2ccccc2S1(=O)=O,22.4% (inactive),–
O=C1COc2ccc(C(=O)CSc3ccc(Br)cc3)cc2N1,7.8% (inactive),–
CC(=O)Nc1ccc(NC(=O)COc2ccc(-c3ccccc3)cc2)cc1,-5.02% (inactive),–
O=C(/C=C\c1cn(-c2ccccc2)nc1-c1cccs1)N1CCOCC1,-2.01% (inactive),–
CCSc1nnc(NC(=O)c2ccc(C)cc2)s1,–,2.24 µM (active)
CSc1ccccc1OCc1cc(C(=O)N2C[C@H]3CC[C@H]2C3)no1,–,2.82 µM (active)
Cc1noc(C)c1/C=N/Nc1ccc2ccccc2n1,–,0.708 µM (active)
Nc1cc(N)nc(SCC(=O)Nc2cccc(S(=O)(=O)N3CCCCC3)c2)n1,-1.91% (inactive),–
CC(OC(=O)/C=C/c1ccccc1)C(=O)NC1CCCCC1C (stereo not drawn),-4.92% (inactive),–
CC(C)(CSc1nncn1/N=C/c1ccco1)NS(=O)(=O)c1ccc(Cl)cc1,-3.33% (inactive),–

Compound,"activation, negative = inhibition",Potency
COc1ccccc1-c1nc(SC)n[nH]1,0.474% (inactive),–
COc1ccccc1OCC(=O)O/N=C(\N)c1ccccn1,–,3.16 µM (active)
COc1ccc(N2CCN(C(=O)c3ccc4c(Cl)c5c(nc4c3)CCCC5)CC2)cc1,0.948% (inactive),–
CC(NC(=O)c1cccc(S(=O)(=O)N2CCc3ccccc3C2)c1)c1ccco1 (stereo not drawn),-7.93% (inactive),–
Clc1ccc(-n2nnnc2-c2cnc(-c3ccccn3)nc2-c2cccs2)cc1,0.51% (inactive),–
Cc1ccoc1C(=O)Nc1cccc(Oc2ccccc2)c1,–,3.98 µM (active)
c1csc(-c2cn3c(n2)SCC3)c1,29.1% (inactive),–
COc1cccc(CNC(=O)COc2cc(O)c3c(c2)OC(C)(C)CC3=O)c1,0.976% (inactive),–
Cc1cc(C)c(C#N)c(SCC(=O)N(CC(C)C)C2CCS(=O)(=O)C2)n1 (stereo not drawn),-8.44% (inactive),–
O=C(c1ccc(N2CCOCC2)c([N+](=O)[O-])c1)N1CCN(S(=O)(=O)c2cccs2)CC1,-3.99% (inactive),–
CN(C(=O)CC1C(=O)NCCN1Cc1ccc2ccccc2c1)C1CCOCC1 (stereo not drawn),10.6% (inactive),–
COc1ccc(C)cc1NC(=O)CN1c2cccc3cccc(c23)S1(=O)=O,1.82% (inactive),–
O=C(N/N=C/c1cccc(Br)c1)c1ccc(N2CCCC2=O)cc1,-0.625% (inactive),–
Cc1ccc(-n2c(C)cc(C(=O)CN3C(=O)C(=O)N(C4CCCC4)C3=O)c2C)cc1,0.731% (inactive),–
O=C(Nc1cccc(S(=O)(=O)N2CCCCC2)c1)c1ccc2c(c1)OCO2,-5.6% (inactive),–
O=C(CSc1nnc(CN2CCCC2)n1-c1ccc(F)cc1)c1ccc2c(c1)OCO2,-4.68% (inactive),–
Fc1ccc(COc2cccc(-c3n[nH]c(=S)o3)c2)cc1,1.15% (inactive),–
CCCC[C@]12Cc3cc(OC)c(OC)cc3C(O1)C1=C(CC3(CCCCC3)OC1=O)O2,-3.75% [at 1.84 µM],–
COc1ccc(NS(=O)(=O)c2cccc(C(=O)NCCc3ccc(S(N)(=O)=O)cc3)c2)cc1,-6.22% (inactive),–
CCCCOC(=O)c1[nH]c(C)c(C(=O)OC)c1C,–,2.82 µM (active)
CC1CC2C3CCC4=CC(=O)C=C[C@]4(C)[C@@]3(F)[C@@H](O)C[C@]2(C)[C@@]1(O)C(=O)CO (stereo partly drawn),4.04% [at 46.1 µM] (inactive),–
COc1ccc([N+](=O)[O-])cc1NC(=O)CCc1ccccc1,8.53% (inactive),–
O=C(CNC(=O)c1ccc(F)cc1)c1ccccc1,–,0.794 µM (active)
Cc1ccc(SCCSc2ncccn2)cc1,–,2 µM (active)
COCCCNC(=O)COc1cc(C)c(Cl)c(C)c1,-1.29% (inactive),–
CC(C)C(=O)Nc1ccc2c(c1)oc1ccccc12,–,0.891 µM (active)
